Bioassay records as filed in PubChem.
This is one part of a sample in which hits are shown more often than they occur.
nsP2pro primary: blocks chikungunya virus nsP2 protease peptide cleavage; Q8JUX6; FRET peptide cleavage, nsP2pro, fluorescence 1 h; Potency, µM (doses to about 24.9 µM), inactives show at the top dose activity change, negative = inhibition, usual class: inhibitors; 31,000 compounds, 1.1% hits; AID 1964107; further: nearly all actives have a fitted effect of over 60% in size
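Purified recombinant nsP2pro (150 nM final) in 10 mM Tris-HCl pH 8.0 with 0.01% Tween 20 was preincubated 15 min at room temperature with compound (7 concentrations, up to 25 uM). FRET peptide 2 substrate (2.5 uM final) was then added; fluorescence was read after 1 h.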
CHIKV nsP2 cell: cell-based CHIKV nsP2 protease inhibition, secondary | 450 compounds, 10% hits | cell-based CHIKV nsP2 protease reporter assay | shares compounds with nsP2pro primary | Potency, µM (titrated, usually from 51.1 µM), for inactives: top-dose activity change, negative = inhibition, actives largely listed as inhibitors; further: nearly all actives have a fitted effect of over 70% in size
CHIKV NSP2 FL: full-length CHIKV NSP2 protease inhibition, selectivity; shares compounds with nsP2pro primary; Full-length CHIKV NSP2 protease enzymatic counterscreen; Potency, µM (titrated, usually from 50.7 µM), for inactives: at the highest dose activity change, negative = inhibition, most hits filed as inhibitors; 410 compounds, 39% hits; further: nearly all actives have a fitted effect of over 65% in size
Furin counterscr: selectivity counter-screen for CHIKV nsP2 protease inhibitors: human furin; shares compounds with nsP2pro primary; Recombinant human furin enzymatic counterscreen, fluorogenic substrate; 410 compounds, 6% hits; Potency, µM (titrated, usually from 50.6 µM), without a hit: at the top dose activity change, negative = inhibition, hits mostly inhibitors; AID 1964102
nsP2 NS23 pep: blocks CHIKV nsP2 protease cleavage of endogenous NS2/3 peptide. 410 compounds, 34% hits. AID 1964103. Purified CHIKV nsP2 protease, endogenous NS2/3 peptide cleavage. shares compounds with nsP2pro primary. Potency, µM (titrated, usually from 51 µM), for the others: at the top dose activity change, negative = inhibition, hits mostly inhibitors; further: nearly all actives have a fitted effect of over 55% in size
Papain counter: selectivity counter-screen for CHIKV nsP2 protease inhibitors: papain | shares compounds with nsP2pro primary | purified papain protease activity, enzymatic inhibition | Potency, µM (highest dose often 51 µM), for the others: top-dose activity change, negative = inhibition, most hits filed as inhibitors | 410 compounds, 5% hits
Target sequence (P00784 whole entry, looked up): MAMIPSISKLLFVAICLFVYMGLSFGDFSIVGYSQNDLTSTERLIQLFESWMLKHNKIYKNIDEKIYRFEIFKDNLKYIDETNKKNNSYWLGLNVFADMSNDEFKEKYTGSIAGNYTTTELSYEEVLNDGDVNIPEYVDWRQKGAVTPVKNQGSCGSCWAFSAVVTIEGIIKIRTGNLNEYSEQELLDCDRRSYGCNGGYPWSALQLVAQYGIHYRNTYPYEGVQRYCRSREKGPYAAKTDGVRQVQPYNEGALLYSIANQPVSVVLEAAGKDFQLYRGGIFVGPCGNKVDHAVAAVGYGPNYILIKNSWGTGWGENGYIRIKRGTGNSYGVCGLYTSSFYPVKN
nsP2pro confirm: CHIKV nsP2 protease inhibition, confirmatory qHTS; 410 compounds, 43% hits; CHIKV nsP2 protease enzymatic activity, qHTS; shares compounds with nsP2pro primary; Potency, µM (highest dose often 25.5 µM), for the others: top-dose activity change, negative = inhibition, hits mostly inhibitors; AID 1964105; further: nearly all actives have a fitted effect of over 75% in size
HCV NS3 counter: inhibits HCV NS3/4A protease in an nsP2pro selectivity counterscreen. shares compounds with nsP2pro primary. HCV NS3/4A protease biochemical counterscreen. Potency, µM (doses to about 50.9 µM), hits mostly inhibitors. 410 compounds, 20% hits. AID 1964106; further: nearly all actives have a fitted effect of over 55% in size
* = called active by the depositor; i = inactive; ? = inconclusive; . = no result given; [ ] = dose if it differs, or a comment. The call rests on the fitted dose curve. On the % scale 0 is the no-effect control and ±100 the full control effect; potency means the concentration at half of the fitted maximal effect.

SMILES | nsP2pro primary | others
O=C(c1ccccn1)N1C[C@@H]2C[C@H](C1)c1ccc(NS(=O)(=O)c3cccc(F)c3)c(=O)n1C2 | -6%
COc1cccc(CNc2ccc([S+](=O)([O-])Nc3cc4ccccc4s3)cc2)c1O | -67%
O=C(Cc1cccn1-c1ccc(F)cc1)N1CCCCC1 | -20%
CCOC(=O)C1CCN(C(=O)C2(NC(=O)Nc3ccccc3Cl)CCCC2)CC1 | 0%[10 µM]
CC[C@@H](Nc1c(Nc2cccc(C(=O)N(C)C)c2O)c(=O)c1=O)c1ccc(C)o1 | -6%
Cc1nn(-c2ccc(C(C)C)cc2)c(C)c1[C@@H]1C=C[C@@H](NC(=O)NC(C)C)C1 | 8%[39.2 µM]
COc1ccccc1-c1cc(Nc2cccc(CS(N)(=O)=O)c2)ncn1 | 9%
O=C(c1ccco1)N1CCN(C(=O)c2cnn(-c3cccc(F)c3)c2C2CCNCC2)CC1 | -40%
Cc1ccnc(NC(=S)N2CCc3cc(C(F)(F)F)ccc3C2)c1 | i
Cc1cc(F)ccc1S(=O)(=O)Nc1cc2c(C(=O)O)c(C)oc2c2ccccc12 | -25%
CCOC(=O)c1ccc(N2CCN(c3cccc(Cl)c3)CC2)c(NC(=O)Nc2ccc(Cl)cc2)c1 | 7%
CC[C@H](N)C(=O)O | -16%
Cc1ccc(CN(C)c2ncnc3ccc(-c4ccc5c(c4)OCO5)cc23)o1 | -6%
Oc1ccc(CNc2ccccc2Cl)c2cccnc12 | -12%
CC1=C(C(=O)O)N2C(=O)[C@@H](NC(=O)[C@H](N)c3ccccc3)[C@H]2SC1 | 0.31µM* | CHIKV nsP2 cell=-6%;CHIKV NSP2 FL=0%;Furin counterscr=-9%;nsP2 NS23 pep=1%;Papain counter=-10%;nsP2pro confirm=-21%;HCV NS3 counter=i
O=C(O)c1cccc(-n2cccc2/C=C2/C(=O)N(Cc3ccc(F)cc3)C(=O)N2Cc2ccc(F)cc2)c1 | i
O=[N+]([O-])c1ccc(S(=O)(=O)Nc2cnc3ccccc3c2)cc1 | 6.3µM* | CHIKV nsP2 cell=18%;CHIKV NSP2 FL=3%;Furin counterscr=-6%;nsP2 NS23 pep=71%;Papain counter=5%;nsP2pro confirm=7%;HCV NS3 counter=i
OCC=Cc1ccccc1 | 1%
C=CCN1CCN(C(=O)[C@@]23CCCC[C@H]2N(CCC(C)C)C(=O)CC3)CC1 | -1%
Oc1c(Br)cc(Br)cc1CNC1CCC(O)CC1 (stereo unspecified) | 8.8µM* | CHIKV nsP2 cell=-7%;CHIKV NSP2 FL=-5%;Furin counterscr=4%;nsP2 NS23 pep=-7%;Papain counter=-7%;nsP2pro confirm=-17%;HCV NS3 counter=i
Fc1cc(Nc2nc(-c3ccncc3)nc3ccccc23)ccc1N1CCNCC1 | 1%
Cc1ccc(S(=O)(=O)Nc2cc(C(F)(F)F)ccc2C(=O)Nc2nc(-c3ccccc3)cs2)cc1 | -3%
Cc1cccc(N2CCN(c3ccc(C(=O)O)cc3NC(=O)c3cccc(Cl)c3)CC2C)c1 (stereo unspecified) | ? | CHIKV nsP2 cell=13%;CHIKV NSP2 FL=0%;Furin counterscr=-25%;nsP2 NS23 pep=18µM*;Papain counter=?;nsP2pro confirm=8µM*;HCV NS3 counter=?
CC1=C2C[C@@]3(C)[C@@H](CCC[C@@H]3C)C[C@@]2(O)OC1=O | -27%
COc1ccc(S(=O)(=O)ON=C2C=C(C)C(=O)C(C)=C2)cc1 | ? | CHIKV nsP2 cell=2.2µM*;CHIKV NSP2 FL=?;Furin counterscr=-11%;nsP2 NS23 pep=6.5µM*;Papain counter=9.2µM*;nsP2pro confirm=?;HCV NS3 counter=i
SMILES | nsP2pro primary | others
CC1(C)SCCN(S(=O)(=O)c2ccc(OCC#CCO)cc2)[C@H]1C(=O)NO | ? | CHIKV nsP2 cell=-13%;CHIKV NSP2 FL=?;Furin counterscr=-3%;nsP2 NS23 pep=2%;Papain counter=-3%;nsP2pro confirm=?;HCV NS3 counter=i
O=C(CCc1c[nH]c2ccccc12)NC1CCN(c2ccc(=O)[nH]n2)CC1 | -11%
O=C(c1cccc(OC2CN(C3CCCC3)C2)c1)N1CCCC1 | 1%
CC(=O)OC1C(O)C2C(C)C3=CC(=O)OC3(O)CC2C2(C)CCCC(C)(CO)C12 (stereo unspecified) | -3%[10 µM]
C=C1C(=O)O[C@@H]2/C=C(/C)[C@@H](OC(C)=O)C/C=C(\C)C[C@@H](OC(=O)/C(=C/CO)CO)[C@@H]12 | -8%[10 µM]
Cc1cnc(CC2CCN(S(=O)(=O)c3ccc4c(c3)CCC4)CC2)n1CC1CC1 | i
O=C1c2ccccc2NC(c2ccc(-c3ccc(F)cc3)o2)N1O (stereo unspecified) | -4%
O=C(Nc1ccc(Cl)c(-c2nc3cc(Cl)ccc3o2)c1)c1cc([N+](=O)[O-])ccc1N1CCOCC1 | -12%
Cc1ccc(-c2ccc(=O)n(CC(=O)NCCc3ncc[nH]3)n2)cc1 | i
COc1ccccc1C(=O)Nc1ccc(NC(=O)c2cccs2)cc1 | -8%
Cc1cc(C)nc(NC(=S)N2CCN(c3ncnc4ccccc34)CC2)c1 | -5%
CCN1C(=O)c2ccccc2Sc2ccc(NC(=O)c3cccc(C)c3)cc21 | -4%
Cc1nn(-c2ccc(F)cc2)c(C)c1[C@@H]1C=C[C@@H](NCc2ccc(C(C)C)cc2)C1 | 29%[39.2 µM]
O=C(NCc1ccccc1)c1cc2sccc2n1Cc1ccc(F)cc1 | 7%
C=CCC/C=C/C#CCCCCCCCC[C@H]1C(=O)O[C@H](C)[C@@H]1O | ? | CHIKV nsP2 cell=?;CHIKV NSP2 FL=?;Furin counterscr=-9%[33.5 µM];nsP2 NS23 pep=-8%[33.5 µM];Papain counter=?;nsP2pro confirm=?;HCV NS3 counter=i
Cn1cccc1C(=O)NC1CCN(C(=O)N2CC3CC(C2)[C@H]2CCCC(=O)N2C3)CC1 (stereo partly specified) | i
COC(=O)c1c(NC(=O)CCCOc2ccc(C)cc2)sc2c1CCCC2 | -34%
CCC(C)/C=C(C)/C=C/C1=CC2=C(Cl)C(=O)C(C)(OC(C)=O)C(=O)C2=CN1CCCCC(N)C(=O)O (stereo unspecified) | -21%[10 µM]
CN(C)C[C@@H]1CN(c2ncccn2)C[C@H]1NC(=O)c1ccc(Cl)cc1 | -8%
CC1=CC(=O)C(C(C)C)=CC1=O | -11%
